# Measured values from publication PMC8384837, “Expanding the binding specificity for RNA recognition by a PUF domain”.
# Positions count from the first letter of the chain named.
# Tests used:
# Experiment in all cases: yeast three-hybrid, YBZ-1, SC-Leu-His + 0.5 mM 3-AT, 4 days
# Conditions in all cases: tags: N-Gal4 AD-HA kept; label: inside an RPR1-promoter hybrid RNA with tandem MS2 sites; ssRNA
# PUM1 PUF domain R2-ARP = PUM1 PUF domain R2-ARP (Homo sapiens, UniProt Q14671 828-1176, N899A;Y900R;Q903P)
# Outline: (§1)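 The interaction score is the log change in variant frequency from input to selection. Scores were computed in log2 with a pseudocount of 1 for absent variants, using Illumina sequencing of PCR-amplified repeat regions. The input came from four days on SC-Leu and the selection from four days on SC-Leu-His + 0.5 mM 3-AT. The cells were strain YBZ-1 (LexA–MS2 coat fusion, HIS3 reporter) co-expressing Pumilio-1 PUF domain libraries and matching RNA elements from a centromeric plasmid.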
# PUM1 PUF domain R4-GCG = PUM1 PUF domain R4-GCG (Homo sapiens, UniProt Q14671 828-1176, N971G;H972C;Q975G)
# Outline: as §1
# PUM1 PUF domain R4-SHP = PUM1 PUF domain R4-SHP (Homo sapiens, UniProt Q14671 828-1176, N971S;Q975P)
# Outline: as §1
# PUM1 PUF domain R7-QFY = PUM1 PUF domain R7-QFY (Homo sapiens, UniProt Q14671 828-1176, S1079Q;N1080F;E1083Y)
# Outline: as §1
# PUM1 PUF domain R4-SRY = PUM1 PUF domain R4-SRY (Homo sapiens, UniProt Q14671 828-1176, N971S;H972R;Q975Y)
# Outline: as §1
# PUM1 PUF domain R1-KGN = PUM1 PUF domain R1-KGN (Homo sapiens, UniProt Q14671 828-1176, S863K;R864G;Q867N)
# Outline: as §1
# PUM1 PUF domain R3-FWG = PUM1 PUF domain R3-FWG (Homo sapiens, UniProt Q14671 828-1176, C935F;R936W;Q939G)
# Outline: as §1
# PUM1 PUF domain R3-YRR = PUM1 PUF domain R3-YRR (Homo sapiens, UniProt Q14671 828-1176, C935Y;Q939R)
# Outline: as §1
# PUM1 PUF domain R3-SCD = PUM1 PUF domain R3-SCD (Homo sapiens, UniProt Q14671 828-1176, C935S;R936C;Q939D)
# Outline: as §1
# PUM1 PUF domain R3-LNG = PUM1 PUF domain R3-LNG (Homo sapiens, UniProt Q14671 828-1176, C935L;R936N;Q939G)
# Outline: as §1
# PUM1 PUF domain R3-FRC = PUM1 PUF domain R3-FRC (Homo sapiens, UniProt Q14671 828-1176, C935F;Q939C)
# Outline: as §1
# PUM1 PUF domain R5-DWV = PUM1 PUF domain R5-DWV (Homo sapiens, UniProt Q14671 828-1176, C1007D;R1008W;Q1011V)
# Outline: as §1
# PUM1 PUF domain R6-LYG = molecular target: T1, PUM1 PUF domain R6-LYG (Homo sapiens, UniProt Q14671 828-1176, N1043L;Q1047G)
# T1 sequence: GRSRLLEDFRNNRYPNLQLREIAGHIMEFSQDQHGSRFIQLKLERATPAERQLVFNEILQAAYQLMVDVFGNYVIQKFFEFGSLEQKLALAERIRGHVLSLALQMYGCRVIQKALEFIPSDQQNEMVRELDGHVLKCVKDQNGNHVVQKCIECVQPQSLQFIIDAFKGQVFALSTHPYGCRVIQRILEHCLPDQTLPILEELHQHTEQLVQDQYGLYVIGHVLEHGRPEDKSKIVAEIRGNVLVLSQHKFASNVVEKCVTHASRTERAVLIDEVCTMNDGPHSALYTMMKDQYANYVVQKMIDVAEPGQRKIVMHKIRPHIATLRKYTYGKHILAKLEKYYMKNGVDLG
# Outline: as §1
# PUM1 PUF domain R5-AGR = PUM1 PUF domain R5-AGR (Homo sapiens, UniProt Q14671 828-1176, C1007A;R1008G;Q1011R)
# Outline: as §1
# PUM1 PUF domain R6-CFH = molecular target: T2, PUM1 PUF domain R6-CFH (Homo sapiens, UniProt Q14671 828-1176, N1043C;Y1044F;Q1047H)
# T2 sequence: T1 sequence with L216C, Y217F, G220H
# Outline: as §1
# PUM1 PUF domain R3-DRQ = PUM1 PUF domain R3-DRQ (Homo sapiens, UniProt Q14671 828-1176, C935D)
# Outline: as §1
# PUM1 PUF domain R8-PWR = PUM1 PUF domain R8-PWR (Homo sapiens, UniProt Q14671 828-1176, N1122P;Y1123W;Q1126R)
# Outline: as §1
# PUM1 PUF domain R8-CFK = PUM1 PUF domain R8-CFK (Homo sapiens, UniProt Q14671 828-1176, N1122C;Y1123F;Q1126K)
# Outline: as §1
# PUM1 PUF domain R8-KHY = PUM1 PUF domain R8-KHY (Homo sapiens, UniProt Q14671 828-1176, N1122K;Y1123H;Q1126Y)
# Outline: as §1
# PUM1 PUF domain R7-NRR = PUM1 PUF domain R7-NRR (Homo sapiens, UniProt Q14671 828-1176, S1079N;N1080R;E1083R)
# Outline: as §1
sequence,measurement,setting,value
GGCUAGAACUAGUGGAUCCCCCGGCGCCCGGCGGCUCGAGCCCGGGUAAGUGUAAAAAGUCUGCAUGCCGCCGGGCGCCAUGCCUGCAGGUCGACUCUAGAAAACAUG,binding signal,PUM1 PUF domain R2-ARP,4.42 log2 enrichment (interaction score)
GGCUAGAACUAGUGGAUCCCCCGGCGCCCGGCGGCUCGAGCCCGGGUAAGUGUACAUAGUCUGCAUGCCGCCGGGCGCCAUGCCUGCAGGUCGACUCUAGAAAACAUG,binding signal,PUM1 PUF domain R4-GCG,1.07 log2 enrichment (interaction score)
same,binding signal,PUM1 PUF domain R4-SHP,5.25 log2 enrichment (interaction score)
GGCUAGAACUAGUGGAUCCCCCGGCGCCCGGCGGCUCGAGCCCGGGUAAGUUUAAAUAGUCUGCAUGCCGCCGGGCGCCAUGCCUGCAGGUCGACUCUAGAAAACAUG,binding signal,PUM1 PUF domain R7-QFY,2.24 log2 enrichment (interaction score)
GGCUAGAACUAGUGGAUCCCCCGGCGCCCGGCGGCUCGAGCCCGGGUAAGUGUAUAUAGUCUGCAUGCCGCCGGGCGCCAUGCCUGCAGGUCGACUCUAGAAAACAUG,binding signal,PUM1 PUF domain R4-GCG,2.61 log2 enrichment (interaction score)
same,binding signal,PUM1 PUF domain R4-SRY,0.46 log2 enrichment (interaction score)
same,binding signal,PUM1 PUF domain R4-SHP,5.36 log2 enrichment (interaction score)
GGCUAGAACUAGUGGAUCCCCCGGCGCCCGGCGGCUCGAGCCCGGGUAAGUGUAAAUUGUCUGCAUGCCGCCGGGCGCCAUGCCUGCAGGUCGACUCUAGAAAACAUG,binding signal,PUM1 PUF domain R1-KGN,4.31 log2 enrichment (interaction score)
GGCUAGAACUAGUGGAUCCCCCGGCGCCCGGCGGCUCGAGCCCGGGUAAGUGUAAGUAGUCUGCAUGCCGCCGGGCGCCAUGCCUGCAGGUCGACUCUAGAAAACAUG,binding signal,PUM1 PUF domain R3-FWG,7.02 log2 enrichment (interaction score)
same,binding signal,PUM1 PUF domain R3-YRR,4.01 log2 enrichment (interaction score)
same,binding signal,PUM1 PUF domain R3-SCD,5.61 log2 enrichment (interaction score)
same,binding signal,PUM1 PUF domain R3-LNG,3.21 log2 enrichment (interaction score)
same,binding signal,PUM1 PUF domain R3-FRC,4.65 log2 enrichment (interaction score)
GGCUAGAACUAGUGGAUCCCCCGGCGCCCGGCGGCUCGAGCCCGGGUAAGUGUGAAUAGUCUGCAUGCCGCCGGGCGCCAUGCCUGCAGGUCGACUCUAGAAAACAUG,binding signal,PUM1 PUF domain R5-DWV,3.79 log2 enrichment (interaction score)
GGCUAGAACUAGUGGAUCCCCCGGCGCCCGGCGGCUCGAGCCCGGGUAAGUGUAAAUAGUCUGCAUGCCGCCGGGCGCCAUGCCUGCAGGUCGACUCUAGAAAACAUG,binding signal,PUM1 PUF domain R6-LYG,4.49 log2 enrichment (interaction score)
same,binding signal,PUM1 PUF domain R5-DWV,2.8 log2 enrichment (interaction score)
same,binding signal,PUM1 PUF domain R4-GCG,2.71 log2 enrichment (interaction score)
same,binding signal,PUM1 PUF domain R5-AGR,0.53 log2 enrichment (interaction score)
same,binding signal,PUM1 PUF domain R7-QFY,4.21 log2 enrichment (interaction score)
same,binding signal,PUM1 PUF domain R3-FWG,4.7 log2 enrichment (interaction score)
same,binding signal,PUM1 PUF domain R6-CFH,2.76 log2 enrichment (interaction score)
same,binding signal,PUM1 PUF domain R3-DRQ,4.43 log2 enrichment (interaction score)
same,binding signal,PUM1 PUF domain R4-SRY,5.27 log2 enrichment (interaction score)
same,binding signal,PUM1 PUF domain R8-PWR,4.27 log2 enrichment (interaction score)
GGCUAGAACUAGUGGAUCCCCCGGCGCCCGGCGGCUCGAGCCCGGGUAAGUGUCAAUAGUCUGCAUGCCGCCGGGCGCCAUGCCUGCAGGUCGACUCUAGAAAACAUG,binding signal,PUM1 PUF domain R5-AGR,3.47 log2 enrichment (interaction score)
GGCUAGAACUAGUGGAUCCCCCGGCGCCCGGCGGCUCGAGCCCGGGUAAGCGUAAAUAGUCUGCAUGCCGCCGGGCGCCAUGCCUGCAGGUCGACUCUAGAAAACAUG,binding signal,PUM1 PUF domain R8-CFK,4.21 log2 enrichment (interaction score)
same,binding signal,PUM1 PUF domain R8-PWR,4.3 log2 enrichment (interaction score)
same,binding signal,PUM1 PUF domain R8-KHY,4.22 log2 enrichment (interaction score)
GGCUAGAACUAGUGGAUCCCCCGGCGCCCGGCGGCUCGAGCCCGGGUAAGUCUAAAUAGUCUGCAUGCCGCCGGGCGCCAUGCCUGCAGGUCGACUCUAGAAAACAUG,binding signal,PUM1 PUF domain R7-NRR,4.05 log2 enrichment (interaction score)
GGCUAGAACUAGUGGAUCCCCCGGCGCCCGGCGGCUCGAGCCCGGGUAAGUGUAAUUAGUCUGCAUGCCGCCGGGCGCCAUGCCUGCAGGUCGACUCUAGAAAACAUG,binding signal,PUM1 PUF domain R3-FWG,4.85 log2 enrichment (interaction score)
same,binding signal,PUM1 PUF domain R3-YRR,0.22 log2 enrichment (interaction score)
same,binding signal,PUM1 PUF domain R3-LNG,1.7 log2 enrichment (interaction score)
GGCUAGAACUAGUGGAUCCCCCGGCGCCCGGCGGCUCGAGCCCGGGUAAGUGUUAAUAGUCUGCAUGCCGCCGGGCGCCAUGCCUGCAGGUCGACUCUAGAAAACAUG,binding signal,PUM1 PUF domain R5-AGR,0.84 log2 enrichment (interaction score)
GGCUAGAACUAGUGGAUCCCCCGGCGCCCGGCGGCUCGAGCCCGGGUAAGUGAAAAUAGUCUGCAUGCCGCCGGGCGCCAUGCCUGCAGGUCGACUCUAGAAAACAUG,binding signal,PUM1 PUF domain R6-CFH,4.34 log2 enrichment (interaction score)
